# According to paper PMC7862700, “An all-to-all approach to the identification of sequence-specific readers for epigenetic DNA modifications on cytosine”:
# Key:
# Assay in all cases: DAPPL (digital affinity profiling via proximity ligation, sequencing); 10 mM Tris-HCl pH 7.5, 50 mM NaCl, 1 mM DTT, 4% glycerol, room temperature, 30 min; GST-TFs on glutathione beads, 16-mer random dsDNA library, 0.1% formaldehyde crosslink after washing; high values mean tight binding
# [1] = target: T1, FEV (Homo sapiens, UniProt Q99581 1-238); conditions: protein: recombinant; tags: N-terminal GST; dsDNA, one strand shown
# T1 sequence: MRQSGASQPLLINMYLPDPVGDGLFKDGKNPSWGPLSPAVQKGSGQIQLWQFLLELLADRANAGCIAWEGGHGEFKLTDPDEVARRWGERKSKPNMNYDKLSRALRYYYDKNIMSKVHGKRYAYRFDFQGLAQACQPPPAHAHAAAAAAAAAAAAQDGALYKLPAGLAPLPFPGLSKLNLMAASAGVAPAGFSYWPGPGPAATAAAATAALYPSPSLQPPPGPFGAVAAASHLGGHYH
# Procedure, shortened: (§1)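 In yeast, human transcription factors were expressed with a GST fusion, then pulled down on glutathione beads and given DNA barcodes. Pooled with a tag-only sample, they were exposed to 200 nmole of a 16-mer random double-stranded DNA library (Tris/NaCl/DTT/glycerol buffer, room temperature, 30 min), washed, crosslinked with 0.1% formaldehyde, proximity-ligated using BsaI/T4 ligase for 1 h at 37 °C, PCR-amplified and read on an Illumina NextSeq500. Each hexamer's frequency of reads for a factor, divided by the matching frequency for the tag-only sample, gives the binding signal.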
# [2] = target: ETV5 (Homo sapiens, UniProt P41161 1-510); conditions: protein: recombinant; tags: N-terminal GST; dsDNA, one strand shown
# Procedure, shortened: as §1
# [3] = target: HSF1 (Homo sapiens, UniProt Q00613 1-529); conditions: protein: recombinant; tags: N-terminal GST; chain copies: 3; dsDNA, one strand shown
# Procedure, shortened: as §1
# [4] = target: T2, SPIC (Homo sapiens, UniProt Q8N5J4 1-248); conditions: protein: recombinant; tags: N-terminal GST; dsDNA, one strand shown
# T2 sequence: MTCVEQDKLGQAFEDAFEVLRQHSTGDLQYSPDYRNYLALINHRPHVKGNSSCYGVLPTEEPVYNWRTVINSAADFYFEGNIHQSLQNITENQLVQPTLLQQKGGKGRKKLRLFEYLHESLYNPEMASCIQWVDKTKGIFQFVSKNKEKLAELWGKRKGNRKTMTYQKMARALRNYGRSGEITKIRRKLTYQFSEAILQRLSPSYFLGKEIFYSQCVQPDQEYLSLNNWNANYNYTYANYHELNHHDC
# Procedure, shortened: as §1
# [5] = target: ELF4 (Homo sapiens, UniProt Q99607 1-663); conditions: protein: recombinant; tags: N-terminal GST; dsDNA, one strand shown
# Procedure, shortened: as §1
# [6] = target: T3, ELK4 (Homo sapiens, UniProt P28324-2 1-405); conditions: protein: recombinant; tags: N-terminal GST; dsDNA, one strand shown
# T3 sequence: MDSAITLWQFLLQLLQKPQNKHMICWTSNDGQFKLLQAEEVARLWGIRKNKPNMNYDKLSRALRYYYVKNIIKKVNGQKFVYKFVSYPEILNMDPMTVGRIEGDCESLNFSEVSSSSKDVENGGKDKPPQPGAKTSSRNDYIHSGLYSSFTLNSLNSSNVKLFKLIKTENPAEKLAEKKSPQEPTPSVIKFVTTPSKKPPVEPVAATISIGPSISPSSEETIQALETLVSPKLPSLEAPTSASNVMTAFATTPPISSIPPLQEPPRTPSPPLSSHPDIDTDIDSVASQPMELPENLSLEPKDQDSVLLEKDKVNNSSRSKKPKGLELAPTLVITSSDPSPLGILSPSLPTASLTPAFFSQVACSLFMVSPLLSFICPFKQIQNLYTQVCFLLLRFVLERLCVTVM
# Procedure, shortened: as §1
# [7] = target: T4, ETV2 (Homo sapiens, UniProt O00321 1-342); conditions: protein: recombinant; tags: N-terminal GST; dsDNA, one strand shown
# T4 sequence: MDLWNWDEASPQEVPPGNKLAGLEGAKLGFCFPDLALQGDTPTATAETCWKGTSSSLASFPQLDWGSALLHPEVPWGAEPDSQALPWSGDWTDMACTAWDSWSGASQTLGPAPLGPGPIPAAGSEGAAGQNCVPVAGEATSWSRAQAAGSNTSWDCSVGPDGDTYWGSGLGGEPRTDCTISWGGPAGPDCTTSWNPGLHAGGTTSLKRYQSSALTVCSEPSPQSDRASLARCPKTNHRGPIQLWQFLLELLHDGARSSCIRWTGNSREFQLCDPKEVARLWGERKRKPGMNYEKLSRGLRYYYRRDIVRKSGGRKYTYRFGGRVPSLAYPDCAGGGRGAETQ
# Procedure, shortened: as §1
# [8] = target: T5, ELF3 (Homo sapiens, UniProt P78545 1-371); conditions: protein: recombinant; tags: N-terminal GST; dsDNA, one strand shown
# T5 sequence: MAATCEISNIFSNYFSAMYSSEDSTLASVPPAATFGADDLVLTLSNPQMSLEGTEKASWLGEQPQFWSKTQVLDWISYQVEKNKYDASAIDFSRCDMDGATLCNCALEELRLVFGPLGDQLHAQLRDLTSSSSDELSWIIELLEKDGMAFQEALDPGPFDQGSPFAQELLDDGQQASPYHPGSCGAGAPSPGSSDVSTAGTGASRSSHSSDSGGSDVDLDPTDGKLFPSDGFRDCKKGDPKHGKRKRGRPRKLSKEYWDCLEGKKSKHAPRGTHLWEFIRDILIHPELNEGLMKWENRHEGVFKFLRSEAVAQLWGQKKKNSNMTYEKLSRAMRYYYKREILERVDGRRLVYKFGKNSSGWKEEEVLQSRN
# Procedure, shortened: as §1
# [9] = target: CRX (Homo sapiens, UniProt O43186 1-299); conditions: protein: recombinant; tags: N-terminal GST; dsDNA, one strand shown
# Procedure, shortened: as §1
# [10] = target: ETV1 (Homo sapiens, UniProt P50549 1-477); conditions: protein: recombinant; tags: N-terminal GST; dsDNA, one strand shown
# Procedure, shortened: as §1
# [11] = target: T6, ERF (Homo sapiens, UniProt P50548 1-548); conditions: protein: recombinant; tags: N-terminal GST; dsDNA, one strand shown
# T6 sequence: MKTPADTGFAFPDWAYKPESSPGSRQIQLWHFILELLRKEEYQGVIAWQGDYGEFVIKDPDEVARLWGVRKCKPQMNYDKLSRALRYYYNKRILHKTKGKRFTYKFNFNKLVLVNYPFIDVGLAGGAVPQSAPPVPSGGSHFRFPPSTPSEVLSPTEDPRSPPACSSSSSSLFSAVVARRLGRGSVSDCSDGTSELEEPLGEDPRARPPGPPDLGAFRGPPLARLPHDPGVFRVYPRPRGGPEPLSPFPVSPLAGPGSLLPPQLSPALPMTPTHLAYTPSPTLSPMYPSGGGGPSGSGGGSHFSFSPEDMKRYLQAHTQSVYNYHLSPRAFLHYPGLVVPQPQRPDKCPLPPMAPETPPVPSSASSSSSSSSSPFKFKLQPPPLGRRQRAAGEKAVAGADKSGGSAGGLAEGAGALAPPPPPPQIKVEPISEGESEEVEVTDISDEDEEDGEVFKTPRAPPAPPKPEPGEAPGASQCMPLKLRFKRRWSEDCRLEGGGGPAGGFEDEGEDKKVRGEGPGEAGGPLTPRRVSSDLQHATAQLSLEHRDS
# Procedure, shortened: as §1
# [12] = target: T7, ETV3L (Homo sapiens, UniProt Q6ZN32 1-361); conditions: protein: recombinant; tags: N-terminal GST; dsDNA, one strand shown
# T7 sequence: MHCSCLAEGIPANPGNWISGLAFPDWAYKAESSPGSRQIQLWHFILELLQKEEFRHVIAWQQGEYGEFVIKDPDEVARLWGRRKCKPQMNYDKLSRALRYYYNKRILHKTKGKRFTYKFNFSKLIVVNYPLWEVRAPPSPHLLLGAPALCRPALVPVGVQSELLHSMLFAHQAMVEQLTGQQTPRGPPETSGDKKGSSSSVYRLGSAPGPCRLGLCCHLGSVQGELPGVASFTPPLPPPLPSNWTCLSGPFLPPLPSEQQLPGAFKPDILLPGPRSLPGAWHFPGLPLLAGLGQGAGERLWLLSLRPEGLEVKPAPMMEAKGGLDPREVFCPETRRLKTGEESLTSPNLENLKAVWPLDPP
# Procedure, shortened: as §1
# [13] = target: T8, ETS2 (Homo sapiens, UniProt P15036 1-469); conditions: protein: recombinant; tags: N-terminal GST; dsDNA, one strand shown
# T8 sequence: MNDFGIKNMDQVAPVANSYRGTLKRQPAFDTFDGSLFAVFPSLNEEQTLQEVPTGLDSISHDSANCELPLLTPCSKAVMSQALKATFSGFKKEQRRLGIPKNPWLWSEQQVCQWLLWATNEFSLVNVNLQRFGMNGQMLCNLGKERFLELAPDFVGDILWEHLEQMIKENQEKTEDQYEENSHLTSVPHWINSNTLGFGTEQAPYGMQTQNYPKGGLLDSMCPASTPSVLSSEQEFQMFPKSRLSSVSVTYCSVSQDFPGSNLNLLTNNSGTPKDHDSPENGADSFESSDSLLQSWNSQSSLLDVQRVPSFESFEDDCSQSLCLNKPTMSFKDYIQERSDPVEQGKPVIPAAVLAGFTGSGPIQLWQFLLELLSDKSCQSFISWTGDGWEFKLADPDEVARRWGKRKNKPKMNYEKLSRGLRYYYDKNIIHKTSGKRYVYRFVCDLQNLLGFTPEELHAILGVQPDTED
# Procedure, shortened: as §1
# [14] = target: T9, SPDEF (Homo sapiens, UniProt O95238 1-335); conditions: protein: recombinant; tags: N-terminal GST; dsDNA, one strand shown
# T9 sequence: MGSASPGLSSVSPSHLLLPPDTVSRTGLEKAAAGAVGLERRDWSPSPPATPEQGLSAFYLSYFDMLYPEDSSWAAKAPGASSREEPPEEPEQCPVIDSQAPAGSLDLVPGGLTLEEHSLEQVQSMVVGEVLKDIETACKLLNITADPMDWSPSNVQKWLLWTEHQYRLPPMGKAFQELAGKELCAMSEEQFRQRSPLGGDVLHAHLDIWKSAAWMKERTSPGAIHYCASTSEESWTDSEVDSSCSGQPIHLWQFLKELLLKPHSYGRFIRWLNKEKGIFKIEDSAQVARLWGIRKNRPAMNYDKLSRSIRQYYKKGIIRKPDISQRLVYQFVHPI
# Procedure, shortened: as §1
# [15] = target: T10, ETV7 (Homo sapiens, UniProt Q9Y603 1-341); conditions: protein: recombinant; tags: N-terminal GST; dsDNA, one strand shown
# T10 sequence: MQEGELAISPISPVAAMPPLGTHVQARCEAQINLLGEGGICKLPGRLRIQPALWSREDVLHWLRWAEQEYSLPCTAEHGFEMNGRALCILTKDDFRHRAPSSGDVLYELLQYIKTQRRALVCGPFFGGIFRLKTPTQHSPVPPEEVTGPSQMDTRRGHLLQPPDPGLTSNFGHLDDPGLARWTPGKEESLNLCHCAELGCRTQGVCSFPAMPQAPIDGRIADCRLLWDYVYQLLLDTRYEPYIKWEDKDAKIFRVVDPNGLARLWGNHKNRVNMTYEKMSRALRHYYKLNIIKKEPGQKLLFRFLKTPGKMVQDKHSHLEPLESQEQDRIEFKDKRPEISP
# Procedure, shortened: as §1
# [16] = target: T11, ELF5 (Homo sapiens, UniProt Q9UKW6-2 1-255); conditions: protein: recombinant; tags: N-terminal GST; dsDNA, one strand shown
# T11 sequence: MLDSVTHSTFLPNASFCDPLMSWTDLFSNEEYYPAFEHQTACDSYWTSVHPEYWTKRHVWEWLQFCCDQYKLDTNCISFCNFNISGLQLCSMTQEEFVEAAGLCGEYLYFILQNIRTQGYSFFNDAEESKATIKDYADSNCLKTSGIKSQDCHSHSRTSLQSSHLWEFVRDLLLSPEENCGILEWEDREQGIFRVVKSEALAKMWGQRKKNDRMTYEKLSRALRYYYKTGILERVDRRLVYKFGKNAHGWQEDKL
# Procedure, shortened: as §1
# [17] = target: T12, ETV3 (Homo sapiens, UniProt P41162-2 1-143); conditions: protein: recombinant; tags: N-terminal GST; dsDNA, one strand shown
# T12 sequence: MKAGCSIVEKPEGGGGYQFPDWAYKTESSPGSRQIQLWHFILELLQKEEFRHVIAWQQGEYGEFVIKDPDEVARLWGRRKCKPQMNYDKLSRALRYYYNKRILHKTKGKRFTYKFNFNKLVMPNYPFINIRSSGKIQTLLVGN
# Procedure, shortened: as §1
# [18] = target: ETV6 (Homo sapiens, UniProt P41212 1-452); conditions: protein: recombinant; tags: N-terminal GST; dsDNA, one strand shown
# Procedure, shortened: as §1
# CRX, sequence (O43186 whole entry): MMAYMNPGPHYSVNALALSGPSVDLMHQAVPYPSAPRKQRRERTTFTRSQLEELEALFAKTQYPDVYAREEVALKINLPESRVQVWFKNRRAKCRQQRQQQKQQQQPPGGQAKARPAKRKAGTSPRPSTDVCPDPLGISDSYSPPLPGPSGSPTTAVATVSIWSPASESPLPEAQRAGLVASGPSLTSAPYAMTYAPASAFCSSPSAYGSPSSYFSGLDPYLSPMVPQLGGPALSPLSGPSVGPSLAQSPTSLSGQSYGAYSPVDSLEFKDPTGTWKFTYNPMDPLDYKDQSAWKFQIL
# ETV1, sequence (P50549 whole entry): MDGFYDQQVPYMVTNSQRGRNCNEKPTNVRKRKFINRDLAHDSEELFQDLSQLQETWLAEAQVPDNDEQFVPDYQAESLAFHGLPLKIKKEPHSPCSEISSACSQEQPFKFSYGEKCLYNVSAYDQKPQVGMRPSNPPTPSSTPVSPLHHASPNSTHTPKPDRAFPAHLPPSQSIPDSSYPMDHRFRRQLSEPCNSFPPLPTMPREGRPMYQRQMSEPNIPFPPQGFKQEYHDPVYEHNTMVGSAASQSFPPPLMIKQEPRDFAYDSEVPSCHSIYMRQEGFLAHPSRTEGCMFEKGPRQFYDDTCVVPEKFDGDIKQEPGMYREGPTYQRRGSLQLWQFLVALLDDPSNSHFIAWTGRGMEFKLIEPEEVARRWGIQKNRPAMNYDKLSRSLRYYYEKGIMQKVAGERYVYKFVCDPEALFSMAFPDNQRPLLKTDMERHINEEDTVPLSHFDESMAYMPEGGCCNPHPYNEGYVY
# HSF1, sequence (Q00613 whole entry): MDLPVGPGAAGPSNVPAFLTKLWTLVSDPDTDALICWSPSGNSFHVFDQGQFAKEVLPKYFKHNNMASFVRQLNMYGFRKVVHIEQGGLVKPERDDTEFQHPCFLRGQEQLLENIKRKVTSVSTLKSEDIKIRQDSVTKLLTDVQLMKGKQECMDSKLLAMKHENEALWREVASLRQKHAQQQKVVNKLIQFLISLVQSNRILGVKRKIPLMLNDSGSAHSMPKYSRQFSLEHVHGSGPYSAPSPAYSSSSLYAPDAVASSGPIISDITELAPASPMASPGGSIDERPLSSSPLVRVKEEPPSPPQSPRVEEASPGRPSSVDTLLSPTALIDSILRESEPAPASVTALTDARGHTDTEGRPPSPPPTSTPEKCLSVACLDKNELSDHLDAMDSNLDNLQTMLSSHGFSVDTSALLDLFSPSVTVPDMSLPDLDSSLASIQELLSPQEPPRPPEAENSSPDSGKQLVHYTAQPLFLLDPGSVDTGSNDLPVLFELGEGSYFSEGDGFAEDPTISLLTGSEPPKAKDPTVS
# ELF4, sequence (Q99607 whole entry): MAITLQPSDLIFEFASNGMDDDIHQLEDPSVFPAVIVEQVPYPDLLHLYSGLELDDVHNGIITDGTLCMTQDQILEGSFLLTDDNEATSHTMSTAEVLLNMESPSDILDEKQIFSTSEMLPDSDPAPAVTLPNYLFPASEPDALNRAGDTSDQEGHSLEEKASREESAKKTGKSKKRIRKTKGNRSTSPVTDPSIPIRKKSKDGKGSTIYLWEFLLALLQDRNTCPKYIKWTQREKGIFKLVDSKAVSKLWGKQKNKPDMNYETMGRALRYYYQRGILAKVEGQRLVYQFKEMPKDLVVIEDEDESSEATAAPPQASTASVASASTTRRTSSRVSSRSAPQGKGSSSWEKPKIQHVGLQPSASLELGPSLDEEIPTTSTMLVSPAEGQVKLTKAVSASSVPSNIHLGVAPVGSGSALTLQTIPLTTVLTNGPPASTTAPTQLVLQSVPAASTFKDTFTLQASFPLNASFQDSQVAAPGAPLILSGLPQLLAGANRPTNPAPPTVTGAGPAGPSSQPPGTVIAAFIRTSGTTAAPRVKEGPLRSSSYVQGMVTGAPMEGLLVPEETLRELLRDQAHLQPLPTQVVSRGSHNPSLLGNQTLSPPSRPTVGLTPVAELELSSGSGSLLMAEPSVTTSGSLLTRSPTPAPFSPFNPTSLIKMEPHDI
# ETV5, sequence (P41161 whole entry): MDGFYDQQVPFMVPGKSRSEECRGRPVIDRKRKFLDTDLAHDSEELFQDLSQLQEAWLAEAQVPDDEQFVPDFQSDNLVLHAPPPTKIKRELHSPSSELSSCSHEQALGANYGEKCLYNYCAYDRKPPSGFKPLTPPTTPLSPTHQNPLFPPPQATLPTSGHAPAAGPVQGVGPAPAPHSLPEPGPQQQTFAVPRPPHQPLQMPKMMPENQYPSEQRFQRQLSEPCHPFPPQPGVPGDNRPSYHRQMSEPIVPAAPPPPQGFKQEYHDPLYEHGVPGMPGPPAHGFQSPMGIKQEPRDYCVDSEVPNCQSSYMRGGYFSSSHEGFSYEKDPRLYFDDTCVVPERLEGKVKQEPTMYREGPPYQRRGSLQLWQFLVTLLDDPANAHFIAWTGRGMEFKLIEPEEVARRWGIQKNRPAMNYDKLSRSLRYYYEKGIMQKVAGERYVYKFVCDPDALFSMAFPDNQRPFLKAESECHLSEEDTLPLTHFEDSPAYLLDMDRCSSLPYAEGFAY
# ETV6, sequence (P41212 whole entry): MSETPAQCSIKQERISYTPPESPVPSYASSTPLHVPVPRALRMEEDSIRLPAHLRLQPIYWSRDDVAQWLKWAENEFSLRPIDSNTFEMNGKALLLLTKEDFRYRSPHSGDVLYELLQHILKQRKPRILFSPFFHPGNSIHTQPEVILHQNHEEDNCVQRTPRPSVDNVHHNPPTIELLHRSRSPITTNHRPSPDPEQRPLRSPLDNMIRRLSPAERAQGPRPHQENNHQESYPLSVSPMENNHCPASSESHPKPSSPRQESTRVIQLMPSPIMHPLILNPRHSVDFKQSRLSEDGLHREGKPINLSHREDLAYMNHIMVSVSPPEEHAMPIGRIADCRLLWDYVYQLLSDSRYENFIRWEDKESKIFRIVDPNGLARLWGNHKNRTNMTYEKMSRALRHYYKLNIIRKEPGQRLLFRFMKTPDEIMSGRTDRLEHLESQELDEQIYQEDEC
sequence,measurement,setting,value
TTCCCA,binding signal,[1],"1.16 fold enrichment (6-mer frequency, TF over GST control)"
same,binding signal,[2],"1.29 fold enrichment (6-mer frequency, TF over GST control)"
same,binding signal,[3],"1.08 fold enrichment (6-mer frequency, TF over GST control)"
same,binding signal,[4],"1.23 fold enrichment (6-mer frequency, TF over GST control)"
same,binding signal,[5],"1.26 fold enrichment (6-mer frequency, TF over GST control)"
same,binding signal,[6],"1.08 fold enrichment (6-mer frequency, TF over GST control)"
same,binding signal,[7],"1.13 fold enrichment (6-mer frequency, TF over GST control)"
same,binding signal,[8],"1.27 fold enrichment (6-mer frequency, TF over GST control)"
same,binding signal,[9],"1.16 fold enrichment (6-mer frequency, TF over GST control)"
same,binding signal,[10],"1.2 fold enrichment (6-mer frequency, TF over GST control)"
same,binding signal,[11],"1.24 fold enrichment (6-mer frequency, TF over GST control)"
same,binding signal,[12],"1.25 fold enrichment (6-mer frequency, TF over GST control)"
same,binding signal,[13],"1.15 fold enrichment (6-mer frequency, TF over GST control)"
same,binding signal,[14],"1.25 fold enrichment (6-mer frequency, TF over GST control)"
same,binding signal,[15],"1.27 fold enrichment (6-mer frequency, TF over GST control)"
same,binding signal,[16],"1.42 fold enrichment (6-mer frequency, TF over GST control)"
same,binding signal,[17],"1.25 fold enrichment (6-mer frequency, TF over GST control)"
same,binding signal,[18],"1.33 fold enrichment (6-mer frequency, TF over GST control)"
